# Source: PubChem BioAssay (NCATS)
# “And” between values parts separate entries of the source, which are not always exact repeats. Equal entries are not always repeated. Records with an inconclusive call do not appear. Where a call stands in place of a potency, no number is given. Some compounds were tested as several samples or in several runs, with calls that do not always agree. The source made the active and inactive calls. Unless noted, calls follow the shape of the dose curve; as a rule, active = well fitted curve in the direction sought with a large enough effect; inconclusive = small, poorly fitted or top-dose-only effect, or another doubt; inactive = no such curve, though single readings can be large; an effect the other way counts as inactive or inconclusive.
# How the values were obtained:
# [1] = molecular target: Ubiquitin carboxyl-terminal hydrolase 1 (Homo sapiens) (UniProt O94782); assay: Inhibitors of USP1/UAF1: Pilot qHTS (AID 504865); also: nearly all actives have a fitted effect of over 35% in size; also: potency is read from the fitted curve at half-maximal effect;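 as to activity change, negative = inhibition: rhodamine fluorescence freed from ubiquitin-rhodamine substrate followed over time; top concentration of the series differs between compounds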
# How it was run: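 Deubiquitinase activity followed as kinetic rhodamine fluorescence release from 150 nM Ub-Rho. 1 nM USP1/UAF1 with compound, after 15 min room-temperature preincubation, in HEPES pH 7.8 buffer containing TCEP, EDTA, BSA and Tween-20.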
# [2] = qHTS for Inhibitors of ATXN expression: Validation of Cytotoxic Assay (AID 588349)
# How it was run: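 HEK293 cells were dosed with titrated compounds for 72 hr at 37 degrees C. Viability was read by CellTiter Glo luminescence, with intracellular ATP as the marker of cell survival.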
# [3] = qHTS for Inhibitors of ATXN expression: Validation (AID 588378); also: series mostly up to about 57 µM; nearly all actives have a fitted effect of over 75% in size
# How it was run: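 Luciferase luminescence (Bright-Glo) from an ATXN2-FFLuc HEK293 line after 24 h compound exposure at 37 °C, preceded by a CellTiter-Fluor fluorescence viability read. Serial dilutions of a reference ATXN2 inhibitor and a luciferase inhibitor served as controls.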
# [4] = molecular target: Estrogen receptor (Homo sapiens) (UniProt P03372); assay: qHTS assay for small molecule antagonists of estrogen receptor alpha signaling (AID 588513; active = well fitted curve in the direction sought with a large enough effect in the signal ratio, with a control signal flat, not every such curve was filed as active; the % refers to the signal ratio)
# How it was run: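 Antagonist mode: inhibition of 0.5 nM 17-beta-estradiol-driven beta-lactamase reporter in HEK 293 ER-alpha-UAS-bla cells, 18 h at 37C, CCF4 readout after 2 h at RT. Normalised to estradiol and DMSO; titration fitted to Hill.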
# [5] = molecular target: Estrogen receptor (Homo sapiens) (UniProt P03372); assay: qHTS assay for small molecule agonists of estrogen receptor alpha signaling (AID 588514; calls by dose curve; also: nearly all actives have a fitted effect of over 70% in size)
# How it was run: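 ER-alpha-UAS-bla GripTite HEK 293 cells in medium with 2% charcoal/dextran-treated FBS were treated with compound titrations at 37 C for 18 hrs; beta-lactamase reporter read by CCF4 fluorescence after 2 hrs at RT.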
# [6] = molecular target: Bile acid receptor (Homo sapiens) (UniProt Q96RI1); assay: qHTS assay for small molecule antagonists of farnesoid X receptor signaling (AID 588526; calls by dose curve)
# How it was run: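 Beta-lactamase reporter antagonist mode: HEK293T FXR-UAS-bla cells, titrated compound, CDCA stimulation, 16 h 37 C, CCF4 dye 2 h RT. Data normalized to CDCA 50 uM and DMSO; Hill-fit IC50.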
# [7] = molecular target: Bile acid receptor (Homo sapiens) (UniProt Q96RI1); assay: qHTS assay for small molecule agonists of farnesoid X receptor signaling (AID 588527; calls by dose curve; also: series mostly up to about 77 µM); conditions: HEK293T FXR-UAS-bla, beta-lactamase ratio, 16 h; stronger effect = higher value
# How it was run: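 Quantitative HTS used FXR-UAS-bla HEK293T cells with 16 h compound incubation at 37 C. EC50 values came from concentration-response curves normalized to chenodeoxycholic acid.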
# [8] = molecular target: Glucocorticoid receptor (Homo sapiens) (UniProt P04150); assay: qHTS assay for small molecule agonists of glucocorticoid receptor signaling (AID 588532; active = well fitted curve in the direction sought with a large enough effect in the signal ratio, with a control signal flat; the % refers to the signal ratio); conditions: HeLa MMTV-bla, beta-lactamase ratio, agonist, 18 h; stronger effect = higher value; percent of dexamethasone control, DMSO zero
# How it was run: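 Quantitative HTS using CellSensor MMTV-bla HeLa cells in charcoal/dextran-treated serum; compounds tested up to 92 uM. After 18 h at 37 C, CCF4 dye reported reporter induction.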
# [9] = molecular target: Glucocorticoid receptor (Homo sapiens) (UniProt P04150); assay: qHTS assay for small molecule antagonists of glucocorticoid receptor signaling (AID 588533; active = well fitted inhibition curve with a large enough effect in the signal ratio, with a control signal flat, not every such curve was filed as active; the % refers to the signal ratio;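 also: cells stimulated with 2 nM dexamethasone as agonist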)
# How it was run: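 Antagonist-mode qHTS: compound titrations added to GRE-bla HeLa cells, then dexamethasone 2 nM final; 18 h, 37 C. CCF4 FRET fluorescence normalized to dexamethasone and DMSO; IC50 from Hill fit.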
# [10] = molecular target: Peroxisome proliferator-activated receptor delta (Homo sapiens) (UniProt Q03181); assay: qHTS assay for small molecule agonists of peroxisome proliferator-activated receptor delta signaling (AID 588534; calls by dose curve)
# How it was run: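 Cell-based beta-lactamase reporter assay run in agonist mode: cells seeded and incubated 5 hrs at 37 C, compounds added and incubated 18 hrs at 37 C. CCF4 dye fluorescence read after 2 hrs at RT; EC50 and efficacy from Hill fits.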
# [11] = qHTS assay for small molecule antagonists of peroxisome proliferator-activated receptor delta signaling (AID 588535; active = well fitted inhibition curve with a large enough effect in the signal ratio, with a control signal flat, not every such curve was filed as active; the % refers to the signal ratio;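 as to max response: cells co-treated with a PPAR-delta agonist as stimulator during compound exposure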); conditions: HEK293T PPARd-UAS-bla, beta-lactamase FRET ratio, 18 h; 460 nm channel
# How it was run: (§1)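 Cell-based beta-lactamase assay in antagonist mode: 4000 HEK293T PPAR-delta-UAS-bla cells per well, 5 hr preincubation then 18 hr compound incubation at 37 C. IC50 obtained by Hill equation fitting.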
# [12] = molecular target: Peroxisome proliferator-activated receptor delta (Homo sapiens) (UniProt Q03181); assay: as above
# How it was run: as §1
# [13] = molecular target: Peroxisome proliferator-activated receptor gamma (Homo sapiens) (UniProt P37231); assay: qHTS assay for small molecule agonists of peroxisome proliferator-activated receptor gamma signaling (AID 588536; active = well fitted curve in the direction sought with a large enough effect in the signal ratio, with a control signal flat, not every such curve was filed as active; the % refers to the signal ratio)
# How it was run: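 HEK293 UAS-bla reporter line, 1% charcoal/dextran FBS; titration, 16 h, 37 C; CCF4 loading 2 h RT; fluorescence 460/530 nm. Normalized to rosiglitazone 2 uM = 100%, DMSO = 0%.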
# [14] = molecular target: Peroxisome proliferator-activated receptor gamma (Homo sapiens) (UniProt P37231); assay: qHTS assay for small molecule antagonists of peroxisome proliferator-activated receptor gamma signaling (AID 588537; active = well fitted inhibition curve with a large enough effect in the signal ratio, with a control signal flat, not every such curve was filed as active; the % refers to the signal ratio;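 also: reporter cells co-stimulated with 50 nM rosiglitazone agonist during compound treatment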)
# How it was run: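 Inhibitors of agonist-stimulated UAS-bla reporter activity were sought in HEK293 cells; rosiglitazone (50 nM) defined full signal and DMSO baseline. Curves fitted to Hill model gave IC50 and efficacy.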
# [15] = molecular target: Vitamin D3 receptor (Homo sapiens) (UniProt P11473); assay: qHTS assay for small molecule antagonists of vitamin D receptor signaling (AID 588541; calls by dose curve;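 also: receptor activated by calcitriol during compound treatment; series mostly up to about 77 µM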)
# How it was run: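 Antagonist-mode beta-lactamase reporter assay: HEK293T VDR-UAS-bla cells were exposed to titrated compound alongside 1-alpha,25-dihydroxyvitamin D3 at 3 nM final for 16 h. Values were normalized to the 50 nM agonist control and DMSO basal, with IC50 and efficacy from Hill equation fits.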
# [16] = molecular target: Vitamin D3 receptor (Homo sapiens) (UniProt P11473); assay: qHTS assay for small molecule agonists of vitamin D receptor signaling (AID 588543; calls by dose curve)
# How it was run: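 Agonist-mode beta-lactamase reporter: HEK293T VDR-UAS-bla cells in charcoal-stripped 2% FBS, compound series 16 h 37 C, CCF4 2 h RT. EC50 from Hill fit, scaled against DMSO and 50 nM calcitriol control.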
# Peroxisome proliferator-activated receptor gamma (Homo sapiens), sequence (P37231 whole entry, looked up): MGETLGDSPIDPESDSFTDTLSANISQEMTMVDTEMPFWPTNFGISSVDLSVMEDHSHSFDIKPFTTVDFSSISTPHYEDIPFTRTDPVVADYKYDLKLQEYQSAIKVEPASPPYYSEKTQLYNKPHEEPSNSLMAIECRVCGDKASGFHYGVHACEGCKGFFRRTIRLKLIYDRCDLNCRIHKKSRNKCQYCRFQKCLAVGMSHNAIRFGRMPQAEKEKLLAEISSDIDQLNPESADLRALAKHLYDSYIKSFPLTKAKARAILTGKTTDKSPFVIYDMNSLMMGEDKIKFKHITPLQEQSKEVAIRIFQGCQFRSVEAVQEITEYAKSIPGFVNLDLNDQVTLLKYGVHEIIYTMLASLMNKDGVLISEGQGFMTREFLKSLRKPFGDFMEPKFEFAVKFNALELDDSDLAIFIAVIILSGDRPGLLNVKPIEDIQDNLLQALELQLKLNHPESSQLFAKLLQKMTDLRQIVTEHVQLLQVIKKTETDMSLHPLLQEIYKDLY
# Bile acid receptor (Homo sapiens), sequence (Q96RI1 whole entry, looked up): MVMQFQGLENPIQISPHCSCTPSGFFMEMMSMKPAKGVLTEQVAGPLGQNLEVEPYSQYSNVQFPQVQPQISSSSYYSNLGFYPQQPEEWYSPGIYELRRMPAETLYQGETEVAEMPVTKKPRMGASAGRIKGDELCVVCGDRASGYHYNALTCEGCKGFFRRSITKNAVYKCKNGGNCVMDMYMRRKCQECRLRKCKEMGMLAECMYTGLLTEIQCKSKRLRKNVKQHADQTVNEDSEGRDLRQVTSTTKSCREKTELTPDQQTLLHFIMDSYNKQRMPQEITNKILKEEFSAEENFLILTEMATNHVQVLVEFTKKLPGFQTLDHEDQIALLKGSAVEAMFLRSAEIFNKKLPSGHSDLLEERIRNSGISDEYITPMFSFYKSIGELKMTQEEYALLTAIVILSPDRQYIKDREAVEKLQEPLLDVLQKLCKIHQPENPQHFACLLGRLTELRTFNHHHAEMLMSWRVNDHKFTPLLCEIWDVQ
# Peroxisome proliferator-activated receptor delta (Homo sapiens), sequence (Q03181 whole entry, looked up): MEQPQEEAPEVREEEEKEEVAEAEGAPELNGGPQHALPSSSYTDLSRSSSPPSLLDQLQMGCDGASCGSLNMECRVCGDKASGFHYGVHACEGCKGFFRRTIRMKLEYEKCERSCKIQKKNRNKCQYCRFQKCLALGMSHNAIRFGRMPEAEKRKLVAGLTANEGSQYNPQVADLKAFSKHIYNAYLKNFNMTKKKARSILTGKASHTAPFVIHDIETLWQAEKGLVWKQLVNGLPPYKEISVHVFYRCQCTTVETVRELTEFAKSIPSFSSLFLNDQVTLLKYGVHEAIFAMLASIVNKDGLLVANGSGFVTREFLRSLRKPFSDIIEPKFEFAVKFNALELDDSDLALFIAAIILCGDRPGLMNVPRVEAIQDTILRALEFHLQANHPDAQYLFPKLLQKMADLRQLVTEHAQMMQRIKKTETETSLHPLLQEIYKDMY
# Vitamin D3 receptor (Homo sapiens), sequence (P11473 whole entry, looked up): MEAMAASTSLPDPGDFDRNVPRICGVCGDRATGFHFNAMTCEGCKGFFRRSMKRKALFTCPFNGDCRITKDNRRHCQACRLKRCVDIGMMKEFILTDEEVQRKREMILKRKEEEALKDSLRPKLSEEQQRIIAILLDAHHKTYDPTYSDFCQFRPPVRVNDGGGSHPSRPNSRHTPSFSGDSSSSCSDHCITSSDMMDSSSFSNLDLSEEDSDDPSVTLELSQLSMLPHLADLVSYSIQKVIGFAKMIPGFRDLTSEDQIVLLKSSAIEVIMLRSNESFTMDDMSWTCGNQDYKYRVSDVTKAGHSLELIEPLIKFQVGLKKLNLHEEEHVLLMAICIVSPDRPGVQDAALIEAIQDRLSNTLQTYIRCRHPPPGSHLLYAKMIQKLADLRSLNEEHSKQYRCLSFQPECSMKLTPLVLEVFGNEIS
# Estrogen receptor (Homo sapiens), sequence (P03372 whole entry, looked up): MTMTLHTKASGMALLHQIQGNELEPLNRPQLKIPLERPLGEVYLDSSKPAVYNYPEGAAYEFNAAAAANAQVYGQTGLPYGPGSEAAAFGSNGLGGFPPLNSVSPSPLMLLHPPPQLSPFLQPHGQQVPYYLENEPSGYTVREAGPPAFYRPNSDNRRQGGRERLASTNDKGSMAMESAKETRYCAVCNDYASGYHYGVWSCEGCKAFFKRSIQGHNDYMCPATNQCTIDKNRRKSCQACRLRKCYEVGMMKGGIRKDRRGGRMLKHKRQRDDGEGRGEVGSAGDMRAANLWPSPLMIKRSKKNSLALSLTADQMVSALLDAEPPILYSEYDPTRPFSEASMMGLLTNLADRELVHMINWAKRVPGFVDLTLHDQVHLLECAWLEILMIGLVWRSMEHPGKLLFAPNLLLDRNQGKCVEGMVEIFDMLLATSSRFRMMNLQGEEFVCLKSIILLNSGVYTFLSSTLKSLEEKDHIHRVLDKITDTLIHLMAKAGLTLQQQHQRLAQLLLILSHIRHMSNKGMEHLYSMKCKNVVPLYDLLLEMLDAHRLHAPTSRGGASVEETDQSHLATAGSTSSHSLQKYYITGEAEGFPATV
# Ubiquitin carboxyl-terminal hydrolase 1 (Homo sapiens), sequence (O94782 whole entry, looked up): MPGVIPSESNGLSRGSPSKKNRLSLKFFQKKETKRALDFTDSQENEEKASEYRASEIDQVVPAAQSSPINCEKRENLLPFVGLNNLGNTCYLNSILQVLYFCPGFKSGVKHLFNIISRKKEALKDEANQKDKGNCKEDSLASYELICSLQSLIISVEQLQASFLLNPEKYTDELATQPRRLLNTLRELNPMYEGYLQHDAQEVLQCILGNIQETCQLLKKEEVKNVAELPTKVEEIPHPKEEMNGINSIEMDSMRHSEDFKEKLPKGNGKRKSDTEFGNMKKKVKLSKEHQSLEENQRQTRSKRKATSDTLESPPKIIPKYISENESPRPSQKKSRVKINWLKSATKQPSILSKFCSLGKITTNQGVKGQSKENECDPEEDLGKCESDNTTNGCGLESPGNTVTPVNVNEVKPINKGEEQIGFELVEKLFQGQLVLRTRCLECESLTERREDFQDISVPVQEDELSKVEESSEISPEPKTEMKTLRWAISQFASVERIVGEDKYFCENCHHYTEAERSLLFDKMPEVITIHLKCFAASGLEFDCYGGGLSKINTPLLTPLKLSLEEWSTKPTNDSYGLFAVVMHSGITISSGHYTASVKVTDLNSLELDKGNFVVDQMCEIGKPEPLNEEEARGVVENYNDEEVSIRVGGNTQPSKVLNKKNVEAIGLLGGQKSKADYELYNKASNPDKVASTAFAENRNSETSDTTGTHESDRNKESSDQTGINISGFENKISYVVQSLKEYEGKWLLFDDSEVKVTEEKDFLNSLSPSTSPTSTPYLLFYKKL
# Glucocorticoid receptor (Homo sapiens), sequence (P04150 whole entry, looked up): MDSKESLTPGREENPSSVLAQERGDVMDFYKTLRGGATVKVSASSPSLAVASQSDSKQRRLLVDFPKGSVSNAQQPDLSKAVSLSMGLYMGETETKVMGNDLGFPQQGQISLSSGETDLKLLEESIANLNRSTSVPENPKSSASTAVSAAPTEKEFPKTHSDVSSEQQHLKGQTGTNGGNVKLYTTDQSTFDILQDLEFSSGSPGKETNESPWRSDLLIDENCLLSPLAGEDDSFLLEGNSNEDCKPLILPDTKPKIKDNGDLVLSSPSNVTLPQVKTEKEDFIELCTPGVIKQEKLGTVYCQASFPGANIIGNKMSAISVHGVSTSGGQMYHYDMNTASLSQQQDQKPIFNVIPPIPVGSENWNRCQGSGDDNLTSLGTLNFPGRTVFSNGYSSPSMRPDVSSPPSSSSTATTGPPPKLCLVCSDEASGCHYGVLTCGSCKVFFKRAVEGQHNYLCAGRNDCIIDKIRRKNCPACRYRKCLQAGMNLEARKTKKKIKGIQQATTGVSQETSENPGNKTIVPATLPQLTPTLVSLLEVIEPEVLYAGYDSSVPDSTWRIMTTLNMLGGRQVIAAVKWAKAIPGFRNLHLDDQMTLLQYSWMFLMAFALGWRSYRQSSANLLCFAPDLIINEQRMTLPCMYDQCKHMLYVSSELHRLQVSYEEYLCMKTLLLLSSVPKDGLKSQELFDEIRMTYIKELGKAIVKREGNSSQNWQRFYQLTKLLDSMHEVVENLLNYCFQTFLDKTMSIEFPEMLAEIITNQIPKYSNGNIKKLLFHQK
smiles,measurement,setting,value
COC1CC(=C(c2cccs2)c2cccs2)C[N+](C)(C)C1 (stereo not drawn),Potency,[1],inactive
NNc1ccccc1,Potency,[1],inactive
CN1C(=O)COc2c(C(=O)NC3CN4CCC3CC4)cc(Cl)cc21 (stereo not drawn),Potency,[1],inactive
CC(NC(C)(C)C)C(=O)c1cccc(Cl)c1 (stereo not drawn),Potency,[1],inactive
same,outcome,[2],inactive
same,outcome,[3],inactive
Cc1cc(C(C#N)c2ccc(Cl)cc2)c(Cl)cc1NC(=O)c1cc(I)cc(I)c1O (stereo not drawn),Potency,[1],50.1 µM (active)
Cc1nnc2n1-c1ccc(Cl)cc1C(c1ccccc1)=NC2,Potency,[1],inactive
Cc1nnc2n1-c1ccc(Cl)cc1C(c1ccccc1Cl)=NC2,Potency,[1],inactive
COc1cccc([C@@]2(O)CCCC[C@@H]2CN(C)C)c1,Potency,[1],inactive
C[C@]12CC[C@@H]3c4ccc(OC(=O)N(CCCl)CCCl)cc4CC[C@H]3[C@@H]1CC[C@@H]2O,Potency,[1],50.1 µM (active)
CN1CCC(O)(c2ccc(F)cc2)C(C(=O)c2ccc(F)cc2)C1 (stereo not drawn),Potency,[1],inactive
Clc1ccc2c(c1)C(c1ccccc1)=NCc1nncn1-2,Potency,[1],inactive
O=C1OC(c2ccc(O)c(S(=O)(=O)O)c2)(c2ccc(O)c(S(=O)(=O)O)c2)c2c(Br)c(Br)c(Br)c(Br)c21,Potency,[1],50.1 µM (active)
CCC1(CC)C(=O)C=CNC1=O,Potency,[1],inactive
COc1c2c(cc3c1OCO3)CCN(C)C2,Potency,[1],inactive
CN1C(=O)NC(=O)C(C)(C2=CCCCC2)C1=O (stereo not drawn),Potency,[1],inactive
CNC(C)(C)Cc1ccccc1,Potency,[1],inactive
CN1C(=O)C(O)N=C(c2ccccc2)c2cc(Cl)ccc21 (stereo not drawn),Potency,[1],inactive
FC1(F)C(F)(F)C(F)(F)C2(F)C(F)(F)C(F)(F)C(F)(F)C(F)(F)C2(F)C1(F)F (stereo not drawn),Potency,[1],79.4 µM (active)
O=P1(N(CCCl)CCCl)NCCCO1 (stereo not drawn),Potency,[1],inactive
same,outcome,[2],inactive
same,outcome,[3],inactive
same,outcome,[4],inactive
same,Potency,[5],inactive
same,Potency,[6],inactive
same,activation,[7],-1.19% (inactive) and 1.86% (inactive)
same,activation,[8],2.61% (inactive) and 1.05% (inactive)
same,Potency,[9],inactive
same,outcome,[10],inactive
same,max response,[11],34.9% and 30.3%
same,outcome,[12],inactive
same,outcome,[13],inactive
same,outcome,[14],inactive
same,Potency,[15],inactive
same,outcome,[16],inactive
CC(C)C[C@H]1C(=O)N2CCC[C@H]2[C@]2(O)O[C@](NC(=O)[C@@H]3C=C4c5cccc6[nH]c(Br)c(c56)C[C@H]4N(C)C3)(C(C)C)C(=O)N12,Potency,[1],inactive
O=C1Nc2ccc(Cl)cc2C(c2ccccc2)=NC1O (stereo not drawn),Potency,[1],inactive
COc1ccc2c(c1)C13CCCC[C@@H]1C(C2)N(C)CC3 (stereo partly drawn),Potency,[1],inactive
CCCCC/C=C\C/C=C\C/C=C\C/C=C\CCCC(=O)NCC(=O)O,Potency,[1],18.9 µM (active)
same,"activity change, negative = inhibition",[1],-11.7% [at 11.4 µM] (inactive)
same,outcome,[2],inactive
same,outcome,[3],inactive
CN1C(=O)CC(=O)N(c2ccccc2)c2cc(Cl)ccc21,Potency,[1],inactive
COP(=S)(OC)Oc1ccc(S(=O)(=O)N(C)C)cc1,Potency,[1],inactive
CC(C)(C)c1ccc(O)cc1,Potency,[1],inactive
O=C1CN=C(c2ccccc2)c2cc([N+](=O)[O-])ccc2N1,Potency,[1],inactive
CC(C)(C)NCC(O)c1cc(Cl)c(N)c(C(F)(F)F)c1 (stereo not drawn),Potency,[1],inactive
NC(=O)CS(=O)C(c1ccccc1)c1ccccc1 (stereo not drawn),Potency,[1],inactive
CCC1(c2ccccc2)C(=O)N(COC)C(=O)N(COC)C1=O,Potency,[1],inactive
O=C1Nc2ccc(Cl)cc2C(c2ccccc2Cl)=NC1O (stereo not drawn),Potency,[1],inactive
CCCCCCC(=O)CCCCCC/C=C/C[C@@H](O)[C@H](O)[C@@](N)(CO)C(=O)O,Potency,[1],inactive
O=C(N/N=C/c1ccc([N+](=O)[O-])o1)c1cc([N+](=O)[O-])cc([N+](=O)[O-])c1O,Potency,[1],inactive
